From PubChem BioAssay AID2284375 (EPA ToxCast)
Results filed as inconclusive are left out. The source made the active and inactive calls. How the source made its calls: active means hit-call score of the fitted dose curve at least 0.9, where 1 is the maximum; inconclusive means response in the unintended direction; inactive means score below 0.9.

The compounds below were run against Estrogen receptor (Homo sapiens) (UniProt P03372) (assay: ERF_US_NR_hESR1: Eurofins (ERF) Nuclear Receptor (NR) Cell Based Protein-Protein Interaction LeadHunter Assay for human Estrogen Receptor alpha (ERa) Agonism).
Sequence of Estrogen receptor (Homo sapiens) (P03372 whole entry, looked up): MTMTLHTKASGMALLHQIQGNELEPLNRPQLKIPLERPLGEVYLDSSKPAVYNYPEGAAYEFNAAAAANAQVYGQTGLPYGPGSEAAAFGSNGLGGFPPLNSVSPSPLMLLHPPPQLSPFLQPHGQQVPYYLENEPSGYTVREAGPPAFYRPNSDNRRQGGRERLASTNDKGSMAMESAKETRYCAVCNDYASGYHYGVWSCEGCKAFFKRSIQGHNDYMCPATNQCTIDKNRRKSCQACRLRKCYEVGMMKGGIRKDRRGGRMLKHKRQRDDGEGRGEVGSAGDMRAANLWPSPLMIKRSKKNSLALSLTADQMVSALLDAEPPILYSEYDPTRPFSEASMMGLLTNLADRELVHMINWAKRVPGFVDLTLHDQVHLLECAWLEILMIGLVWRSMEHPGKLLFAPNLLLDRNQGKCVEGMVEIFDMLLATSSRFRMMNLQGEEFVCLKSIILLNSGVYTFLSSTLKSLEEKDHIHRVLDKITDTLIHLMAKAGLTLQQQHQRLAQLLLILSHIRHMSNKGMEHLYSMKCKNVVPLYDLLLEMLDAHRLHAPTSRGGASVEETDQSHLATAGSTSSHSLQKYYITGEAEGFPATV
Description: ERF_US_NR_hESR1 is a cell-based, single-readout assay that uses extracted gene-proteins in a cell-line assay. Measurements were taken 5 hours after chemical dosing in a 384-well plate. See ERalpha Human Estrogen NHR Cell Based Agonist Protein-Protein Interaction Assay, DiscoverX.ERF_US_NR_hESR1 is an assay component calculated from the ERF_US_NR_hESR1 assay. It is designed to […].Data from the assay component ERF_US_NR_hESR1 was analyzed at the assay endpoint, ERF_US_NR_hESR1, in the positive analysis fitting direction relative to DMSO as the negative control and baseline of activity. Using a type of binding reporter, gain-of-signal activity can be used to understand changes in binding as they relate to gene ESR1. To generalize the intended target to other relatable targets, this assay endpoint is annotated to the nuclear receptor intended target family, where the subfamily is steroid.
Cells were seeded in a total volume of 20 uL into white walled, 384-well microplates and incubated at 37C overnight prior to testing. Briefly, intermediate dilution of sample stocks was performed to generate 5X sample in assay buffer. 5 uL of 5X sample was added to cells and incubated at37C for 300 minutes. Final assay vehicle concentration was 1%. The results are expressed as a percent efficacy of the control ligand.

With `OCC(F)(F)OC(F)(F)C(F)(F)OC(F)(F)C(F)(F)OC(F)(F)F` as the compound, how does the AC50 read?
Its AC50 is 19.5 µM (active).

`NS(=O)(=O)C(F)(F)C(F)(F)C(F)(F)C(F)(F)C(F)(F)C(F)(F)C(F)(F)C(F)(F)F` was tested. Which outcome did it give?
Its outcome is “inactive”.

With `OCC(F)(F)OC(F)(F)C(F)(F)OC(F)(F)C(F)(F)OC(F)(F)CO` as the compound, how does the outcome read?
Its outcome is “inactive”.
